SMILES strings stand for the structures. Inconclusive results are not listed. The source made the active and inactive calls. How the source made its calls: active means hit-call score of the fitted dose curve at least 0.9, where 1 is the maximum; inconclusive means response in the unintended direction; inactive means score below 0.9.

What is called AC50 is the concentration at which the activity in the assay is half-maximal.

Sequence of AR (gene 367) (P10275 whole entry, looked up): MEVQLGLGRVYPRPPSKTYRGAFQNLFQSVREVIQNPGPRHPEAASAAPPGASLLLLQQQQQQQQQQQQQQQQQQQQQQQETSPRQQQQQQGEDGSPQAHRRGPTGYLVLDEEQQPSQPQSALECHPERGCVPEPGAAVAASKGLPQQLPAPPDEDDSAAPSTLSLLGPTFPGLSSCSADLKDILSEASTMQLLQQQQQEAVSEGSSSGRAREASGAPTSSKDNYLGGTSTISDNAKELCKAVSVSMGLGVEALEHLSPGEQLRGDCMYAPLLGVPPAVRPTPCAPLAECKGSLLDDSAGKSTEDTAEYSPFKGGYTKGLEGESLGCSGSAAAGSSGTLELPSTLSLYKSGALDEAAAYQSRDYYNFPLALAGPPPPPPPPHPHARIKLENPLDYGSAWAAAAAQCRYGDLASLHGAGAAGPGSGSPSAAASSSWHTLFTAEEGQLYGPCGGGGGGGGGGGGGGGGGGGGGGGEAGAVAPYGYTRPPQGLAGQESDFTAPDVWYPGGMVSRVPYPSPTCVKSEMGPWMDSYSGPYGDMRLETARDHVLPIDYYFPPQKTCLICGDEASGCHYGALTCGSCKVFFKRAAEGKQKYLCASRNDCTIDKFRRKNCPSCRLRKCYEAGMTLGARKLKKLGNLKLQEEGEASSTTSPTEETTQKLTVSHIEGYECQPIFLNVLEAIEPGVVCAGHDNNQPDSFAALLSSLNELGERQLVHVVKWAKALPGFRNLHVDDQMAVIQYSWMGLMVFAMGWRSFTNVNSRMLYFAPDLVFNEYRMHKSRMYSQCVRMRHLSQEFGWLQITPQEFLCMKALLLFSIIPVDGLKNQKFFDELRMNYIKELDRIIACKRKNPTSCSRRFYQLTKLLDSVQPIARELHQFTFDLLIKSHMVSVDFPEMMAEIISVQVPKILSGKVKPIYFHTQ

For this assay, the target named is AR (gene 367) (UniProt P10275). Description: ACEA_AR_antagonist_80hr: ACEA Biosciences xCELLigence Real-Time Cell Analysis on Androgen Receptor Antagonism for Proliferation (AID 2283787).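 Further: 22Rv1 human prostate cancer cells with growth followed by electrical impedance; hits lower the impedance growth signal relative to DMSO.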 The essentials:
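Impedance readout (RT-CES), 80 h post-dose; loss-of-signal vs DMSO baseline. 22Rv1 cells in assay medium. Compounds: 8-pt 1:4 series, max 100 uM final, up to 0.5% DMSO; n = 2.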
On to `O=C(NS(=O)(=O)/C=C/c1cccs1)c1ccc(F)cc1Br`, for which the concentration at half-maximal activity (AC50) was 3.96 µM (active).

On to `CC1=C(C)S(=O)(=O)CCS1(=O)=O`, for which the AC50 is 79.6 µM (active).

In the case of `O=C1CCCCC1`, the compound was called inactive.

Source of the values: PubChem BioAssay (EPA / NIEHS).
